Data taken from PubChem BioAssay (NCATS).
Where “and” joins values, the source holds several entries; their conditions need not be identical. Identical values can stand only once. Inconclusive results are not listed. Unmarked numbers belong to inactive results. Calls of active or inactive are those of the source. Calls come from the whole dose curve; as a rule, active = well fitted inhibition curve with a large enough effect; inconclusive = small, poorly fitted or top-dose-only effect; inactive = flat fitted curve, though single readings scatter.

Key:
[1] = Drug repurposing screens with cells derived from glioblastoma tumor samples (AID 1345199); conditions: GBM patient neurospheres viability, ATP luminescence, 48 h; note: nearly all actives have a fitted effect of over 40% in size
Outline: (§1)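 Primary testing used CD133+ neurospheres from four GBM patients, seven concentrations, 48 h exposure and ATP-based viability; confirmation added three slower-growing patient lines.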

[2] = tested on: astro; test: as above; conditions: viability, ATP luminescence, 48 h; series mostly up to 45.9 µM
Outline: as §1

[3] = at 20 µM (top of the series), tumour line C
[4] = at 21.2 µM (top of the series), tumour line B
[5] = at 21.2 µM (top of the series), tumour line D
[6] = at 21.3 µM (top of the series), tumour line A
[7] = at 45.9 µM (top of the series), tumour line B
[8] = at 45.9 µM (top of the series), tumour line D
[9] = at 46.1 µM (top of the series), tumour line C
[10] = at 46 µM (top of the series), tumour line A
% is set by controls: 0 for no effect and ±100 for the full control effect; potency is the fitted concentration of half-maximal effect.

## O=C(c1ccccc1)c1ccc2n1CCC2C(=O)O (configuration not stated)
[1]; [3]
  activity, negative = cell killing: 0.506%
[1]; [4]
  activity, negative = cell killing: -13.1%
[1]; [5]
  activity, negative = cell killing: -2.23%
[1]; [6]
  activity, negative = cell killing: -11%
[1]; [7]
  activity, negative = cell killing: -9.76%
[1]; [8]
  activity, negative = cell killing: -4.33%
[1]; [9]
  activity, negative = cell killing: -1.4%
[2]
  Potency: inactive

## Cc1ncc([N+](=O)[O-])n1CC(C)O (configuration not stated)
[1]; [7]
  activity, negative = cell killing: -7.1%
[1]; [8]
  activity, negative = cell killing: 3.12%
[1]; [10]
  activity, negative = cell killing: -20.2%
[1]; [9]
  activity, negative = cell killing: -8.86%
[2]
  Potency: inactive

## O=P(O)(O)C(O)(Cn1ccnc1)P(=O)(O)O
[1]; [7]
  activity, negative = cell killing: -3.43%
[1]; [8]
  activity, negative = cell killing: -0.668%
[1]; [10]
  activity, negative = cell killing: -16.2%
[1]; [9]
  activity, negative = cell killing: -7.84%
[2]
  Potency: inactive

## O=C(NCC1CCCCN1)c1cc(OCC(F)(F)F)ccc1OCC(F)(F)F (configuration not stated)
[1]; [10]
  activity, negative = cell killing: 20.5%
[1]; [9]
  activity, negative = cell killing: -6.86%

## O=C(CS(=O)Cc1ccco1)NCC=CCOc1cc(CN2CCCCC2)ccn1 (configuration not stated)
[1]; [7]
  activity, negative = cell killing: -14.1%
[1]; [8]
  activity, negative = cell killing: -2.16%
[1]; [9]
  activity, negative = cell killing: -28%
[1]; tumour line A
  Potency: 25.1 µM (active)
[2]
  Potency: inactive

## COC1=C(OC)C(=O)C(CCCCCCCCCCO)=C(C)C1=O
[1]; [7]
  activity, negative = cell killing: -9.04%
[1]; [9]
  activity, negative = cell killing: 1.43%

## CCCCCCCCOc1ccccc1C(=O)Nc1ccc(C(=O)OCC[N+](C)(CC)CC)cc1
[1]; [9]
  activity, negative = cell killing: -98.5%
[1]; tumour line A
  Potency: 14.1 µM (active)
[1]; tumour line B
  Potency: 17.8 µM (active)

## CC[C@]1(O)C[C@H]2CN(CCc3c([nH]c4ccccc34)[C@@](C(=O)OC)(c3cc4c(cc3OC)N(C=O)[C@H]3[C@@](O)(C(=O)OC)[C@H](OC(C)=O)[C@]5(CC)C=CCN6CC[C@]43[C@@H]65)C2)C1
[1]; [8]
  activity, negative = cell killing: -44.9%
[1]; tumour line A
  Potency: 0.02 µM (active)

## O=C(NC(Cc1cc(=O)[nH]c2ccccc12)C(=O)O)c1ccc(Cl)cc1 (configuration not stated)
[1]; [7]
  activity, negative = cell killing: -5.33%
[1]; [8]
  activity, negative = cell killing: 4.89%
[1]; [10]
  activity, negative = cell killing: -9.81%
[1]; [9]
  activity, negative = cell killing: -15.5%
[2]
  Potency: inactive

## c1ccc2[nH]c(-c3cscn3)nc2c1
[1]; [7]
  activity, negative = cell killing: -26.3%
[1]; [9]
  activity, negative = cell killing: 7.08%

## Cc1ccc(C(=O)c2cc(O)c(O)c([N+](=O)[O-])c2)cc1
[1]; [7]
  activity, negative = cell killing: -17.5%

## Cc1ccc(Nc2nccc(N(C)c3ccc4c(C)n(C)nc4c3)n2)cc1S(N)(=O)=O
[1]; [7]
  activity, negative = cell killing: -23.7%
[1]; tumour line A
  Potency: 2.51 µM (active)
[1]; tumour line D
  Potency: 7.08 µM (active)

## CCC(C)(Oc1ccc(C2(c3ccc(OC(C)(CC)C(=O)O)cc3)CCCCC2)cc1)C(=O)O (configuration not stated)
[1]; [7]
  activity, negative = cell killing: -15.2%
[1]; [8]
  activity, negative = cell killing: -12.5%
[1]; [10]
  activity, negative = cell killing: -6.69%
[1]; [9]
  activity, negative = cell killing: -24.8%
[2]
  Potency: inactive

## Cc1ccc(NC(=O)c2ccc(CN3CCN(C)CC3)cc2)cc1Nc1nccc(-c2cccnc2)n1
[1]; [9]
  activity, negative = cell killing: 17.6%
[1]; tumour line A
  Potency: 12.6 µM (active)
[1]; tumour line B
  Potency: 20 µM (active)
[1]; tumour line D
  Potency: 12.6 µM (active)
[2]
  Potency: 20 µM (active)

## Nc1cc(C(Cl)=C(Cl)Cl)c(S(N)(=O)=O)cc1S(N)(=O)=O
[1]; [3]
  activity, negative = cell killing: -2.9%
[1]; [4]
  activity, negative = cell killing: -5.37%
[1]; [5]
  activity, negative = cell killing: -20.2%
[1]; [6]
  activity, negative = cell killing: -22%
[1]; [7]
  activity, negative = cell killing: -15.5%
[1]; [8]
  activity, negative = cell killing: 2.04%
[1]; [9]
  activity, negative = cell killing: 10.7%
[2]
  Potency: inactive

## Clc1ccc(C(Cn2ccnc2)OCc2c(Cl)cccc2Cl)c(Cl)c1 (configuration not stated)
[1]; [3]
  activity, negative = cell killing: -9.14%
[1]; tumour line A
  Potency: 7.94 µM (active)
[1]; tumour line D
  Potency: 7.08 µM (active)

## CCN(CCO)CCCC(C)Nc1ccnc2cc(Cl)ccc12 (configuration not stated)
[1]; [7]
  activity, negative = cell killing: -10.8%
[1]; [8]
  activity, negative = cell killing: -19.9%
[1]; [9]
  activity, negative = cell killing: 3.19%
[1]; tumour line A
  Potency: 11.2 µM (active)
[2]
  Potency: inactive

## CCC[C@@H]1C[C@@H](C(=O)N[C@@H]([C@H]2O[C@H](SC)[C@H](O)[C@@H](O)[C@H]2O)[C@@H](C)O)N(C)C1
[1]; [7]
  activity, negative = cell killing: -4.01%
[1]; [8]
  activity, negative = cell killing: 5.06%
[1]; [10]
  activity, negative = cell killing: -2.05%
[1]; [9]
  activity, negative = cell killing: 3.06%
[2]
  Potency: inactive

## CCCCN(CCCC)CCC(O)c1cc2c(Cl)cc(Cl)cc2c2cc(C(F)(F)F)ccc12 (configuration not stated)
[1]; [3]
  activity, negative = cell killing: -14%
[1]; tumour line A
  Potency: 11.2 µM (active)
[1]; tumour line B
  Potency: 10 µM (active)
[1]; tumour line D
  Potency: 11.2 µM (active)
[2]
  Potency: inactive

## CN(C)c1ccc(O)c2c1C[C@H]1C[C@H]3[C@H](N(C)C)C(=O)C(C(N)=O)=C(O)[C@@]3(O)C(=O)C1=C2O
[1]; [7]
  activity, negative = cell killing: -8.81% and -14.2% and -8.47%
[1]; [8]
  activity, negative = cell killing: -14.6% and -28.5% and -14.2%
[1]; [10]
  activity, negative = cell killing: -27.3% and -18.4%
[1]; [9]
  activity, negative = cell killing: -26.9% and -29.7%
[2]
  Potency: inactive

## CN1CCC(=C2c3ccccc3CCc3sccc32)CC1
[1]; [9]
  activity, negative = cell killing: 4.48%
[1]; tumour line A
  Potency: 3.98 µM (active)
[1]; tumour line D
  Potency: 12.6 µM (active)

## CCCCCCCCCCCCCCCCCCCCCCO
[1]; [7]
  activity, negative = cell killing: -4.68%
[1]; [8]
  activity, negative = cell killing: 1.13%
[1]; [10]
  activity, negative = cell killing: -31.4%
[1]; [9]
  activity, negative = cell killing: 4.25%
[2]
  Potency: inactive

## Cc1cc2c(s1)Nc1ccccc1N=C2N1CCN(C)CC1
[1]; [7]
  activity, negative = cell killing: -20.2%
[1]; [8]
  activity, negative = cell killing: -20.6%
[1]; [9]
  activity, negative = cell killing: -6.39%
[1]; tumour line A
  Potency: 12.6 µM (active)
[2]
  Potency: inactive

## Cc1nc2n(c(=O)c1CCN1CCC(c3noc4cc(F)ccc34)CC1)CCCC2
[1]; [7]
  activity, negative = cell killing: -28.4%
[1]; [9]
  activity, negative = cell killing: -9.67%
[1]; tumour line A
  Potency: 3.55 µM (active)
[1]; tumour line D
  Potency: 11.2 µM (active)
[2]
  Potency: inactive
